High-throughput results: PubChem BioAssay, National Center for Advancing Translational Sciences (NCATS)
FLuc counter – inhibits or activates purified firefly luciferase, miR-21 counter-screen; AID 588342; purified FLuc, Km substrates, luminescence inhibition; Potency, µM (top dose mostly 57.5 µM), most hits filed as inhibitors; 6.9% of 360,000 active; P08659; also: nearly all actives have a fitted effect of over 55% in size
Target sequence (P08659 whole entry, looked up): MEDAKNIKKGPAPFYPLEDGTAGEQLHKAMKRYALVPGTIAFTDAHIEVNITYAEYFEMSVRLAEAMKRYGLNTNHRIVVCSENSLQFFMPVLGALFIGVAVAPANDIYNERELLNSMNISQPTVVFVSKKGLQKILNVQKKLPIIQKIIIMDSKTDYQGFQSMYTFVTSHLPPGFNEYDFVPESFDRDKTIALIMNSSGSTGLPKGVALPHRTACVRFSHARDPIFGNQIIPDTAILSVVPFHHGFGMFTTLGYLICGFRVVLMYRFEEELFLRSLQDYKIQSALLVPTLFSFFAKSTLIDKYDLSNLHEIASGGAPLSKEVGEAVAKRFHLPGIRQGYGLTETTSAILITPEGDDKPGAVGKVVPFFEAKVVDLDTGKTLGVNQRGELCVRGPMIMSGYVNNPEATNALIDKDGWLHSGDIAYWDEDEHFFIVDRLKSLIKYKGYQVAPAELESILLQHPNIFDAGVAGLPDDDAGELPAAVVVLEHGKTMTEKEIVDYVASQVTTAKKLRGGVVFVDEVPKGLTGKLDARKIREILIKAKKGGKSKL
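Biochemical qHTS of compounds, final roughly 60 µM downward over six points, against 10 nM purified firefly luciferase using Km concentrations of substrates (10 uM D-luciferin, 10 uM ATP) in Tris acetate pH 7.5 buffer; luminescence output.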
Rab9 prom act – activates the Rab9 promoter | Huh7 Rab9 promoter-luciferase reporter, luminescence, 24 h | Potency, µM (doses to about 9.22 µM), usual class: activators | 2.8% of 320,000 active; also: nearly all actives have a fitted effect of over 60% in size
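Promoter activation is measured as luciferase luminescence in Huh7 cells stably transfected with a Rab9 promoter–luciferase construct, following 24 h compound exposure at 37 °C and 10 min reagent incubation at ambient temperature.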
ELG1 genotoxic – induces genotoxicity in HEK293T cells with luciferase-tagged ELG1; Potency, µM (series often up to 46 µM), usual class: activators; 1.3% of 330,000 active; HEK293T ELG1-luciferase reporter, luminescence, 16 h; also: nearly all actives have a fitted effect of over 60% in size
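Genotoxic stress is detected as increased luminescence from luciferase-tagged ELG1 in HEK293T cells, measured with ONE-Glo after a 16 hr treatment at 37 °C.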
NPC1 promoter act – activates the NPC1 promoter; Huh7 NPC1 promoter luciferase reporter, 24 h; Potency, µM (top dose mostly 9.22 µM), actives largely listed as activators; 2.4% of 320,000 active; AID 485313; also: nearly all actives have a fitted effect of over 60% in size
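In 1536-well qHTS, Huh7 cells harboring an NPC1 promoter–luciferase construct received compound for 24 h; activation was quantified by luminescence following luciferase reagent addition.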
SMN2 splice enh – SMN2 splice variant enhancement; AID 1458; HEK293 SMN2-luciferase splicing reporter, luminescence, 30-36 h; Potency, µM (titrated, usually from 46.1 µM), hits mostly activators; 2.8% of 210,000 active; also: nearly all actives have a fitted effect of over 55% in size
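qHTS luciferase splicing reporter: luminescence rises when SMN2 exon 7 is included in transfected HEK293 cells. Compound exposure lasted 30-36 h at 37C, with 4.5 mM final sodium butyrate as control, followed by a ONE-Glo read.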
Numbers stand for hits; 0 = inactive; ? = inconclusive; - = not tested or not shown; [ ] = dose if it differs, or a comment. A selection: hits, their analogues and other compounds. The true share with any hit is near 7.4%. Calls follow the shape of the dose curve; as a rule, active = well fitted curve in the direction sought with a large enough effect; inconclusive = small, poorly fitted or top-dose-only effect, or another doubt; inactive = no such curve, though single readings can be large; an effect the other way counts as inactive or inconclusive.

SMILES	FLuc counter	Rab9 prom act	ELG1 genotoxic	NPC1 promoter act	SMN2 splice enh
COc1cccc(CNC(=O)Cc2ccc(NC(=O)C3=C(C)OCCS3)cc2)c1	1.9µM	3.16µM	?	?	-
CN(C)c1cccc(C(=O)OCC(=O)N(C)c2ccccc2)c1	0	0	0	0	-
CCCCn1cnc2c(oc3nc4c(cc32)CCCC4)c1=O	6µM	0.56µM	?	0.63µM	-
O=C(COC(=O)C1CC1)NC(=O)c1ccccc1	0	0	0	0	-
Cc1ccc(Cl)c(OCC(=O)NC2CCN(Cc3ccccc3)CC2)c1	0	0	0	0	-
Cc1ccc2[nH]c3c(N4CCN(Cc5ccccc5)CC4)ncnc3c2c1	0	0	0	0	0
COc1ccc(C(=O)Cc2nnc(C)s2)c(OC)c1	?	?	?	0	?
COc1ccc(Cl)cc1N1C(=O)CC(N2CCN(S(=O)(=O)c3ccccc3F)CC2)C1=O (stereo unspecified)	-	-	0	-	-
CCOc1ccc2oc(C(=O)Nc3cc(C)ccn3)c(C)c2c1	0.338µM	0.501µM	?	0.631µM	-
O=S(=O)(Nc1nc2ccccc2nc1Nc1ccc2c(c1)OCO2)c1ccc(F)cc1	0	0	0	0	-
CCOC(=O)C(=O)N/N=C/c1ccc(F)cc1	13µM	0	0	0	-
Cc1ccc(C(=O)Nc2ccccc2Cl)cc1	6.7µM	1.6µM	?	3.2µM	-
Nc1ccc(C2=Nc3cccc4cccc(c34)N2)cc1	21µM	0	0	0	-
CCCCN(C)CCCNC(=O)Cn1ncc2c3ccccc3n(Cc3ccccc3)c2c1=O	0	-	-	-	0
COc1cccc2cc(C(=O)NCc3ccccn3)c(=O)oc12	11µM	?	?	?	0
COc1ccccc1-c1nc2ccccc2c(=O)n1NC(=O)c1cccs1	0	0	0	0	0
COc1ccc2c(CC(=O)N3CCc4ccccc43)coc2c1	3.4µM	3.2µM	?	2µM	16µM
O=C(NCc1ccco1)c1cc2ccccc2c(=O)o1	15µM	0	0	0	-
Cc1ccc(C)c(CSc2nc3ccncc3n2CC(=O)Nc2ccc(N(C)C)cc2)c1	?	-	-	-	0
COc1ccc(NC(=O)c2ccc3c(c2)C(=O)N(CC2CCCO2)C3=O)cc1O (stereo unspecified)	?	0	0	0	-
COc1ccc(-c2noc(-c3ccc(N4CCN(C)CC4)c([N+](=O)[O-])c3)n2)cc1OC	0	-	-	-	-
C=CCOC(=O)/C(=C\c1cccc2ccccc12)NC(=O)c1ccccc1	?	0	0	0	0
O=C(CSc1nnc2ccc3ccccc3n12)Nc1ccccc1Cl	17µM	-	-	-	-
O=c1c2c(nc3n1CCS3)c1cc(F)ccc1n2Cc1cc(=O)n2cc(Cl)ccc2n1	0	0	0	0	-
O=C(Nc1ccccn1)c1ccc2ccccc2n1	0.95µM	4.5µM	?	?	11µM
SMILES	FLuc counter	Rab9 prom act	ELG1 genotoxic	NPC1 promoter act	SMN2 splice enh
CCC(C)(C)NC(=O)/C=C/c1cnc2ccccc2n1	10.7µM	?	?	0	?
NC(=S)N/N=C/c1ccccc1OC(=O)c1cc2ccccc2oc1=O	21µM	0	0	0	-
CC(=O)c1c(C)[nH]c(C(=O)OCCOc2ccccc2)c1C	0.536µM	0.316µM	?	0.316µM	0
O=C(COC(=O)c1cnccn1)c1ccc(-c2ccccc2)cc1	?	0	0	0	-
Cc1cc(C)c2c(N)c(C(=O)Nc3ccc(C)c(C)c3)sc2n1	1.7µM	0.63µM	1.2µM	1µM	-
Cc1ccc(C(=O)N2CCN(c3ccc(NC(=S)NC(=O)c4cccs4)cc3)CC2)cc1	0	0	0	0	-
CCOC(=O)Cn1cnc(-c2ccc([N+](=O)[O-])cc2)c1	12µM	?	?	0	?
Cc1nnc(SCCC(=O)Nc2nc(-c3ccccc3)ns2)s1	0	-	-	-	0
Cn1cccc1C(=O)C(=O)Nc1ccc(Cl)cc1	1.9µM	0.5µM	?	0.79µM	10µM
c1ccc(CSc2nnc(-c3ccco3)o2)cc1	16.9µM	?	?	?	-
Cc1ccc2nc(-c3ccc(C)s3)c(Nc3ccc4c(c3)OCCO4)n2c1	?	-	-	-	12.6µM
COc1cc(OC)c(C(=O)Nc2cccnc2)cc1OC	?	0	0	0	-
COc1ccc(CC(=O)Nc2ccc(S(=O)(=O)N3CCCC3)cc2)c(OC)c1	0	0	0	0	-
O=C(COc1ccc(Cl)cc1Cl)Nc1c(-c2cccs2)nc2ccccn12	0	0	0	0	0
COCCN(C(=O)COC(=O)c1ccccc1Oc1ccccc1)c1c(N)n(Cc2ccccc2)c(=O)[nH]c1=O	0	0	0	0	-
CCn1cnc2sc(C(=O)Oc3cccc(C)c3)c(C)c2c1=O	?	?	18µM	?	0
O=C(CNC(=O)N1CC(=O)Nc2ccccc21)NCCc1c[nH]c2ccccc12	0	0	0	0	-
COc1ccc(NC(=O)c2cc3ccccc3cc2OC)cc1	3.4µM	0	?	?	-
COc1ccccc1CNC(=O)CSc1nc(=O)[nH]c2c1CCCC2	0	-	-	-	-
